Results filed as inconclusive are left out. Values without a mark were called inactive. Activity calls are given as the source filed them. Calls follow the shape of the dose curve; as a rule, active = well fitted inhibition curve with a large enough effect; inconclusive = small, poorly fitted or top-dose-only effect; inactive = no such curve, though single readings can be large or run the other way.
System: Zika virus NS2B-NS3 protease (linked construct)
Assay: Primary screen NINDS Rhodamine qHTS for Zika virus inhibitors (AID 1347160); also: nearly all actives have a fitted effect of over 55% in size
Details: purified NS2B-NS3 protease, Rhodamine110 substrate fluorescence; series mostly up to 57.1 µM; activity change, negative = inhibition: at the top concentration
Text: Avindra Nath, Ph.D., National Institute of Neurological Disorders and Stroke (NINDS), Bethesda, MD
Radhakrishnan Padmanabhan, Ph.D., Georgetown University (GU), Washington D.C.
Zika Virus causes congenital defects, including microcephaly and is associated with Guillain-Barre syndrome, eningoencephalitis and myelitis in infected adult. […] Using a target-based approach, we hope to establish a screening paradigm to uncover novel, cell-active NS2B-NS3 protease (Zika Virus) specific inhibitors from NCATS' collection of small molecules using qHTS.
Four assay panel was created to identify potential Zika Virus inhibitors. Namely, (1) GU unlinked NS2B-NS3 AMC tagged protease qHTS, (2) GU unlinked NS2B-NS3 Rhodamine tagged protease qHTS, (3) NINDS linked NS2B-NS3 AMC tagged protease qHTS, (4) NINDS linked NS2B-NS3 Rhodamine tagged protease qHTS. Active compounds were re-acquired and re-screened to confirm inhibition. Inhibitors were further screened against various confirmatory and counterscreens in dose response format.
Early Translation Branch (ETB)
National Center for Advancing Translational Sciences (NCATS), Rockville, MD
National Institute of Health (NIH), Bethesda, Maryland
For the linked assay, Nath lab (NINDS) provided the purified linked NS2B-NS3 protease which is consists of hydrophilic domain of NS2B linked to the NS3 protease domain by a flexible (-[…]-) linker. Control compound aprotinin is obtained from Thermo Scientific (#78432; Waltham, Massachusetts). Rhodamine110 substrate ([N-Cbz]-Nle-Lys-Arg-Arg-Rhod110-Arg-Arg-Lys-Nle-[N-Cbz]) was purchased from either Genscript or Bachem.
1536-well Protease (Rhodamine110 Substrate) Assay:
Briefly, 3 microL of enzyme (25 nM final concentration), in assay buffer (10 mM Tris-HCl pH 8.0 with 0.01% Tween 20) were dispensed into a 1,536-well solid-bottom black plate (Greiner Bio One, Monroe, NC). Twenty-three nL of compounds (final concentration range 7.28 nM to 114 microM) or control Aprotinin (final concentration range 3.47 nM to 114 microM) were transferred via Wako Pin-tool (Wako Automation, Richmond, VA). Samples were incubated (room temperature, protected from light) for 15 minutes followed by a 1 microL Rhodamine110 substrate addition (1.5 microM final concentration). Plates were then immediately read on a ViewLux High-throughput CCD imager (PerkinElmer, Waltham, MA) equipped with FITC fluorescence optics (480(20) nm excitation, 540(25) nm emission), then incubated (room temperature, protected from light) for 15 minutes (~15% conversion). The change in fluorescence intensity over the 15-minute reaction period was normalized against no-inhibitor and no-enzyme controls and the resulting percent inhibition data were fitted to a 4-parameter Hill equation. Aprotinin was used as intraplate control.
% is scaled to controls: 0 for no effect and ±100 for the full control effect; potency is read from the fitted curve at half-maximal effect.

| SMILES | activity change, negative = inhibition | Potency | outcome |
| --- | --- | --- | --- |
| COc1cc(C(C)=O)ccc1O[C@@H]1O[C@H](CO[C@@H]2O[C@@H](C)[C@H](O)[C@@H](O)[C@H]2O)[C@@H](O)[C@H](O)[C@H]1O | 2.77% [at 33.1 µM] |  |  |
| CC1=CC[C@]2(C(=O)O[C@@H]3O[C@H](CO[C@@H]4O[C@H](CO)[C@@H](O[C@@H]5O[C@@H](C)[C@H](O)[C@@H](O)[C@H]5O)[C@H](O)[C@H]4O)[C@@H](O)[C@H](O)[C@H]3O)CC[C@]3(C)C(CCC4[C@@]5(C)C[C@@H](O)[C@H](O)[C@@](C)(CO)C5CC[C@]43C)C2C1C (stereo not given in full) | 6.79% [at 15.1 µM] |  |  |
| O=C(O)c1cc(O)c2cccc(O)c2c1O[C@@H]1O[C@H](CO)[C@@H](O)[C@H](O)[C@H]1O |  | 5.01 µM (active) |  |
| CCOC(=O)N1CCC(NCCNC(=O)c2ccccc2C)CC1 | 20.7% |  |  |
| CC(=O)c1cnc2ccc(-c3cc(Cl)c(O)c(Cl)c3)nc2c1NC1CCC(CN(C)C)CC1 (stereo not given) |  |  | inactive; activator [at 10.7 µM] |
| CCOC(=O)[C@H](CCc1ccccc1)N[C@@H](C)C(=O)N1C2CCCCC2C[C@H]1C(=O)O (stereo not given in full) | 34% |  |  |
| O=C(c1ccc(C#Cc2cccc(F)c2)cn1)N1CC2CC2C1 (stereo not given) | 16% |  |  |
| CC1=C2[C@@H]([C@H](C)CC[C@H]2/C=C(\C)C(=O)O)[C@H](O)C1 |  |  | inactive |
| CC(C)CC(=O)OC[C@H]1O[C@@](COC(=O)CC(C)C)(O[C@H]2O[C@H](CO)[C@@H](O)[C@H](O)[C@H]2OC(=O)CC(C)C)[C@@H](OC(=O)CC(C)C)[C@@H]1O |  |  | inactive [at 15.1 µM] |
| CO[C@@]12CC3[C@@H]([C@@H](O)[C@@H](OC(C)=O)C4[C@](C)(COC(C)=O)CCC[C@]34C)[C@@H](C)C1=CC(=O)O2 (stereo not given in full) |  |  | inactive [at 33.1 µM] |
| CCC(=O)N[C@@H]1Cc2ccccc2[C@H](c2ccccc2)C1 |  |  | inactive |
| C=C1CC2[C@]3(C)C(=C(O)C(=O)[C@@]2(C)[C@]2(C(=O)OC)C(=O)C(C)OC(=O)[C@@]12C)C(C)(C)C(=O)CC3O (stereo not given in full) | 10.9% [at 33.1 µM] |  |  |
| CC1OC(OC2C(CO)OC(OCC3OC(OC(=O)C45CCC(C)(C)CC4C4=CCC6C7(C)CCC(OC8OC(C(=O)O)C(O)C(OC9OC(CO)C(O)C(O)C9O)C8O)C(C)(C)C7CCC6(C)C4(C)CC5)C(O)C(O)C3O)C(O)C2O)C(O)C(O)C1O (stereo not given) | 9.74% [at 10.7 µM] |  |  |
| CC1CCC(=O)CC(O)C(O)CC(=O)O1 (stereo not given) | -11.7% |  |  |
| CCCC(N[C@@H](C)C(=O)N1[C@H](C(=O)O)C[C@@H]2CCCC[C@@H]21)C(=O)OCC (stereo not given in full) | -7.07% |  |  |
| OC[C@H]1O[C@@H](OCCc2ccc(O)cc2)[C@H](O)[C@@H](O)[C@@H]1O | -2.51% |  |  |
| C[C@H]1C[C@H]2[C@@H]3CCC4=CC(=O)C=C[C@]4(C)[C@@]3(F)[C@@H](O)C[C@]2(C)[C@@]1(O)C(=O)COP(=O)(O)O | -2.08% |  |  |
| Cn1ccnc1CCOC(c1cc2nccc(C(=O)O)c2[nH]1)c1ccccc1Cl (stereo not given) | 7.84% |  |  |
| CC(=O)N[C@H]1[C@H](O[C@H]2CC[C@@]3(C)C(CC[C@]4(C)C3CC=C3C5CC(C)(C)CC[C@]5(C(=O)O)[C@H](O[C@@H]5O[C@H](CO)[C@@H](O)[C@H](O)[C@H]5O)C[C@]34C)C2(C)C)O[C@H](CO[C@@H]2OC[C@H](O)[C@H](O)[C@H]2O[C@@H]2OC[C@@H](O)[C@H](O)[C@H]2O)[C@@H](O)[C@@H]1O (stereo not given in full) | -1.46% [at 15.1 µM] |  |  |
| CC1(C)C(=O)C(C)(C)c2cc(C(=O)Nc3ccc(C(=O)O)cc3)ccc21 | -4.75% |  |  |

| SMILES | activity change, negative = inhibition | Potency | outcome |
| --- | --- | --- | --- |
| CCNC(=O)[C@H]1O[C@H](n2cnc3c(NCC(c4ccccc4)c4ccccc4)nc(C(=O)NCCNC(=O)NC4CCN(c5ccccn5)CC4)nc32)[C@H](O)[C@@H]1O | 37.3% |  |  |
| O=C(O)CCc1cc2ccoc2cc1O[C@@H]1O[C@H](CO[C@@H]2OC[C@](O)(CO)[C@H]2O)[C@@H](O)[C@H](O)[C@H]1O | 2.14% [at 33.1 µM] |  |  |
| C[C@@H]1CC[C@]2(C(=O)O[C@@H]3O[C@H](CO)[C@@H](O)[C@H](O)[C@H]3O)CC[C@]3(C)C(=CCC4[C@@]5(C)C[C@@H](O)[C@H](O)C(C)(C)C5CC[C@]43C)C2[C@]1(C)O (stereo not given in full) | 7.22% [at 15.1 µM] |  |  |
| COc1ccc(C2=CC(=O)OC2Cc2ccc(O)cc2)c(O)c1 (stereo not given) | 1.01% [at 33.1 µM] |  |  |
| Cc1cccc(-c2[nH]c(CNc3ccccc3F)nc2-c2ccc3ncnn3c2)n1 | 9.69% |  |  |
| FC(F)(F)c1cc(C(F)(F)F)c2ccc3nc(-c4nnco4)cn3c2n1 |  |  | inactive |
| C[C@]12CCC[C@](C)(C(=O)O)C1CCC13C=C(CO)C(CCC12)C3 (stereo not given in full) | 29.7% [at 33.1 µM] |  |  |
| C/C=C/C=C/C=C/C(=O)O[C@@H]1[C@@H](OC)C2=C(C(=O)N(C(C)C(=O)O)C2)[C@@]2(C)CCCC(C)(C)[C@H]12 (stereo not given in full) |  | 11.2 µM (active) |  |
| C=CC1(C)CC(O)C2(CCC3C(C)(C(=O)O)CCCC3(C)C2=O)C1 (stereo not given) |  |  | inactive [at 33.1 µM] |
| CC1(C)C(=O)N2c3ccccc3[C@]3(CC(n4cnc5ccccc5c4=O)C(=O)O3)[C@H]2N1O (stereo not given in full) | 23.6% [at 33.1 µM] |  |  |
| C=CC1(C)C=C2C(=O)CC3C(C)(C)CCCC3(C(=O)O)C2(O)CC1 (stereo not given) |  |  | inactive [at 33.1 µM] |
| CCC(NC(=O)CC(NC(=O)C(CO)NC(=O)C(CC)NC(=O)c1ccc[nH]1)c1ccccc1)C(=O)O (stereo not given) | 12.8% [at 15.1 µM] |  |  |
| COc1cc(C(=O)OC[C@H]2O[C@H](O[C@@]3(CO)O[C@@H](CO)[C@H](O)[C@H]3O)[C@H](O)[C@@H](O)[C@@H]2O)ccc1O | 23.6% [at 33.1 µM] |  |  |
| C[C@H](NCc1ccc(OCc2ccccc2F)cc1)C(N)=O |  |  | inactive |
| C/C1=C\C[C@H](O[C@@H]2O[C@H](CO)[C@@H](O)[C@H](O)[C@H]2O)/C(C)=C/[C@H]2OC(=O)[C@H](C)[C@@H]2CC1 | -18.7% [at 33.1 µM] |  |  |
| CCN[C@@H]1C[C@H](N)[C@@H](O[C@H]2OC(CN)=CC[C@H]2N)[C@H](O)[C@H]1O[C@H]1OC[C@](C)(O)[C@H](NC)[C@H]1O |  | inactive |  |
| CC(C)N(C[C@H]1O[C@@H](n2cnc3c(N)ncnc32)[C@H](O)[C@@H]1O)C1CC(CCc2nc3ccc(C(C)(C)C)cc3[nH]2)C1 (stereo not given in full) | 5.37% |  |  |
| C=C1CCC2(OC1)OC1CC3C4CC=C5CC(O)CC(O[C@@H]6OC[C@@H](O)[C@H](O)[C@H]6O)C5(C)C4CCC3(C)C1(O)C2C (stereo not given in full) | 23.3% [at 15.1 µM] |  |  |
| Cc1cc(C)c(S(=O)(=O)N(Cc2ccc(-c3cccc(S(C)(=O)=O)c3)cc2)Cc2ccc(C(F)(F)F)o2)c(C)c1 | 5.24% |  |  |
| COc1cc(/C=C/C(=O)O[C@H]2[C@H](OC(=O)/C=C/c3cc(OC)c(O)c(OC)c3)O[C@H](CO[C@@H]3O[C@H](CO)[C@@H](O)[C@H](O)[C@H]3O)[C@@H](O)[C@@H]2O)ccc1O |  |  | inactive [at 15.1 µM] |

From PubChem BioAssay (NCATS)
